Compound activity as filed in PubChem.
Shown are actives, neighbours in structure and some others; about 19% of the full set was active somewhere.
DT40 TDP1 no CPT: qHTS for Inhibitors of human tyrosyl-DNA phosphodiesterase 1 (TDP1): qHTS in cells in absence of CPT; 15% of 420,000 active; DT40 Tdp1-/- hTDP1 cells, no CPT, ATP luminescence, 48 h; AID 686978, 2013; Potency, µM (top dose mostly 46.2 µM), for inactives: at the highest dose activity change, negative = growth inhibition, actives largely listed as inhibitors; further: potency means the concentration at half of the fitted maximal effect; nearly all actives have a fitted effect of over 55% in size
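Chicken DT40 Tdp1-/- cells complemented with human TDP1, screened without camptothecin (DMSO vehicle only), 400 cells/well. Compounds pin-transferred, cells incubated at 37 °C for at least 48 hr. Growth read as ATP-dependent luminescence (CellTiter-Glo, 30 min at RT).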
DT40 TDP1 CPT: growth inhibition of DT40 Tdp1-/-;hTDP1 cells with camptothecin (screen for TDP1 inhibitors); chicken DT40 Tdp1-/-;hTDP1 cells + 20 nM CPT, ATP luminescence, 48 h; Potency, µM (top dose mostly 46.2 µM), without a hit: top-dose activity change, negative = growth inhibition, most hits filed as inhibitors; 12% of 420,000 active; further: potency means the concentration at half of the fitted maximal effect; nearly all actives have a fitted effect of over 55% in size
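Chicken DT40 Tdp1-/- cells stably complemented with human TDP1 were seeded at 400 cells/well in medium containing 20 nM camptothecin, exposed to pin-transferred compounds, and grown at 37 °C for at least 48 hr. Viability was read as ATP luminescence.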
IL-1B inflam inh: inflammasome signaling inhibition, IL-1 beta readout. 4.7% of 360,000 active. THP-1 LPS/ATP IL-1B secretion, AlphaLISA, 16 h; hits give low values. activity change, % at 57.5 µM; in the data active means activity change below about -50%; inconclusive means mostly about -30% to -49%
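THP-1 cells pretreated 1 hr with compounds (up to 57.5 uM final), then stimulated with LPS (250 ng/mL final) plus ATP (1.25 mM final); secreted IL-1B measured by AlphaLISA after 16 hr, decreased signal indicating inhibition.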
HT1080NT lethal: kills 2HG-producing HT-1080-NT fibrosarcoma cells. HT-1080-NT fibrosarcoma viability, CellTiter-Glo ATP luminescence, 48 h. Potency, µM (titrated, usually from 46.1 µM), for inactives: at the highest dose activity, negative = less viability, usual class: cytotoxic. 1.6% of 360,000 active. AID 686970;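 further: NT is the 2HG producing partner of a matched IDH1 knockdown line; potency means the concentration at half of the fitted maximal effect; 0% = DMSO-treated cells and -100% = media-only wells without cells; nearly all actives have a fitted effect of over 55% in size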
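A 48-hour cytotoxicity screen used HT-1080-NT cells plated 2 hours before compound delivery. ATP-based CellTiter-Glo luminescence measured viability, normalized to DMSO and no-cell controls.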
HT1080 IDH1KD tx: toxicity to HT-1080 IDH1 knockdown cells (counter line) | Potency, µM (top dose mostly 46.1 µM), without a hit: top-dose activity, negative = toxicity, actives largely listed as cytotoxic | 2% of 360,000 active | HT-1080 IDH1 knockdown viability, ATP luminescence, 48 h;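 further: potency means the concentration at half of the fitted maximal effect; 0% = DMSO wells and -100% = cell-free medium wells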
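Luminescent ATP read-out (CellTiter-Glo, 10 min at room temperature) after 48 h compound exposure at 37 °C gave viability of IDH1-knockdown HT-1080 cells. Activity was normalised to DMSO and cell-free wells, then fitted as concentration-response curves.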
ELG1 repair inh: ELG1-dependent DNA repair inhibition; 2.3% of 330,000 active; HEK293T ELG1-luciferase reporter, luminescence, 16 h; DNA damage induced by 5-fluorouridine; Potency, µM (titrated, usually from 46.1 µM), without a hit: at the top dose activity change, negative = inhibition, hits mostly inhibitors; further: potency means the concentration at half of the fitted maximal effect; nearly all actives have a fitted effect of over 55% in size
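Overnight (16 hr) co-exposure of 2,000 cells/well to 5-fluorouridine and compound at 37 °C preceded detection. Luciferase was quantified via ONE-Glo luminescence; loss of signal denotes inhibition.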
* hit, by the source's call; u = inconclusive; x = no result given; [ ] = another dose, or the depositor's remark. Unless noted, the call rests on the fitted dose curve; in most records, active means well fitted curve in the direction sought with a large enough effect; inconclusive means small, poorly fitted or top-dose-only effect, or another doubt; inactive means no such curve, though single readings can be large; an effect the other way counts as inactive or inconclusive. Unless noted, on the % scale 0 is the no-effect control and ±100 the full control effect.

SMILES	DT40 TDP1 no CPT	DT40 TDP1 CPT	IL-1B inflam inh	HT1080NT lethal	HT1080 IDH1KD tx	ELG1 repair inh
Cc1cccnc1C(NC(=O)C1CCN(CCOc2ccc(F)cc2)CC1)c1ccc(Cl)cc1 (stereo not drawn)	16.4µM*	u	-69.3*	u	16.4µM*	x
FC(F)(F)c1nc2ccccc2c2nc3ccccc3n12	-6.7%	0.6%	30.8	-13.8%	-12.7%	u
COc1ccccc1-c1nccc(NCc2cnc(C)cn2)n1	-1.8%	2.9%	x	x	x	x
COc1ccccc1N(C)S(=O)(=O)c1ccc(C)c(C(=O)N2CCCCCC2)c1	7.31µM*	7.31µM*	-1.7	2.9%	1.8%	-19.0%
COc1ccc(OC)c(NC(=O)Cn2cc(S(=O)(=O)c3ccccc3)c(=O)c3cc(C)ccc32)c1	1.8%	10.9%	x	x	x	x
CC(=O)Nc1ccc(-c2nnc3n(Cc4ccc(C)cc4)c(=O)c4ccccc4n23)cc1	-20.0%	-21.2%	x	x	x	x
COc1cc(/C=C(\C(=O)O)c2ccc(S(=O)(=O)N3CCCC3)s2)ccc1OCCC(C)C	u	23.1µM*	0.0	-0.5%	-0.2%	x
CCc1sc(C(=O)Nc2ccc(N3CCOCC3)cc2)cc1C	u	20.6µM*	-64.1*	u	u	u
COc1ccccc1C(C)NC(=O)CCNC(=O)c1ccc(Cl)cc1 (stereo not drawn)	-20.3%	-25.3%	-0.1	1.5%	2.7%	-0.6%
CCOc1ncccc1C(=O)N1CCN(Cc2ccc3c(c2)OCO3)CC1	-23.0%	-12.5%	u	-0.7%	-5.8%	-16.5%
CN(C(=O)C(C)(C)C)c1ccc(OCC(=O)N2CCc3ccccc3C2)cc1	16.4µM*	u	-16.4	u	-28.9%	u
COc1ccc(S(=O)(=O)Nc2ccc3c(c2)C(=O)N([C@H](C)CO)C[C@H](C)[C@@H](CN(C)C(=O)Nc2ccc(F)cc2)OCCCC[C@H](C)O3)cc1	23.1µM*	u	-3.3	-17.0%	-11.0%	x
S=C(NCc1ccco1)Nc1cccc(Cl)c1Cl	-17.0%	-19.2%	-2.9	-8.4%	-5.3%	14.6µM*
c1ccc(CN2CCN(c3nc4ccccc4n4cnnc34)CC2)cc1	u	13µM*	-3.2	0.0%	-5.6%	-21.9%
CCN1CCN(CCNC(=O)C2CCCN(Cc3nc(-c4cccc(Cl)c4)oc3C)C2)CC1 (stereo not drawn)	16.4µM*	20.6µM*	u	-24.6%	-19.0%	u
CCCCn1c(-c2ccc(OC(F)F)cc2)nc2c1c(=O)[nH]c(=O)n2CC(C)C	23.1µM*	20.6µM*	30.9	7.1%	2.9%	u
COc1ccc(S(=O)(=O)Nc2cc(-c3cn4ccc(C)cc4n3)ccc2C)cc1OC	16.4µM*	16.4µM*	x	x	x	x
COC(=O)c1cccc(CC2(C)C(=O)Nc3cc(-c4ccccc4Cl)ccc32)c1 (stereo not drawn)	u	16.4µM*	-13.1	u	u	x
CCOC(=O)C(=CNc1ccc(C)cc1C)C(=O)OCC	16.4µM*	u	-12.7	10.3%	2.3%	0.6%
COc1ccc(CCNC(=O)C(=O)NCC2OCCN2S(=O)(=O)c2ccccc2)cc1OC (stereo not drawn)	-18.6%	u	-24.3	-8.2%	-2.4%	0.1%
CSCCC(C(=O)Nc1c(C)cccc1C)N1CCC(Cc2ccccc2)CC1 (stereo not drawn)	18.4µM*	16.4µM*	-24.9	u	u	x
